Screening results as filed in PubChem BioAssay.
The list is not random: actives were taken first. Their share in the collection is about 11%.
hNpr1 antagonist = human Npr1 receptor antagonism | HEK293 hNpr1 GloSensor cGMP, ANP-stimulated luminescence | AID 1347048 | 1.6% of 76,000 active | Potency, µM (top dose mostly 46.3 µM), actives largely listed as inhibitors; calls by dose curve; note: nearly all actives have a fitted effect of over 60% in size
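HEK293 cells stably expressing human Npr1 and cGMP GloSensor pGS-40F, loaded 2 h with 2% GloSensor reagent, given compound 30 min at room temperature. Luminescence read before and 20 min after 0.1 nM hNppA.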
NIH3T3 tox = kills NIH 3T3 cells | 4.3% of 94,000 active | NIH 3T3 viability, CellTiter-Glo ATP luminescence, 48-72 h | Potency, µM (doses to about 96.7 µM), usual class: inhibitors; note: nearly all actives have a fitted effect of over 55% in size
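First NIH 3T3 cells are plated at 400 cells/well; next compound is pinned in; then plates incubate 48 or 72 hr at 37 °C; finally CellTiter-Glo is added and luminescence read after 10 min.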
FLuc inh = blocks purified firefly luciferase enzyme activity; P08659; purified P. pyralis luciferase, luminescence, biochemical; Potency, µM (doses to about 115 µM), actives largely listed as inhibitors; 2.5% of 76,000 active; AID 1347043; note: nearly all actives have a fitted effect of over 65% in size
Target sequence (P08659 whole entry, looked up): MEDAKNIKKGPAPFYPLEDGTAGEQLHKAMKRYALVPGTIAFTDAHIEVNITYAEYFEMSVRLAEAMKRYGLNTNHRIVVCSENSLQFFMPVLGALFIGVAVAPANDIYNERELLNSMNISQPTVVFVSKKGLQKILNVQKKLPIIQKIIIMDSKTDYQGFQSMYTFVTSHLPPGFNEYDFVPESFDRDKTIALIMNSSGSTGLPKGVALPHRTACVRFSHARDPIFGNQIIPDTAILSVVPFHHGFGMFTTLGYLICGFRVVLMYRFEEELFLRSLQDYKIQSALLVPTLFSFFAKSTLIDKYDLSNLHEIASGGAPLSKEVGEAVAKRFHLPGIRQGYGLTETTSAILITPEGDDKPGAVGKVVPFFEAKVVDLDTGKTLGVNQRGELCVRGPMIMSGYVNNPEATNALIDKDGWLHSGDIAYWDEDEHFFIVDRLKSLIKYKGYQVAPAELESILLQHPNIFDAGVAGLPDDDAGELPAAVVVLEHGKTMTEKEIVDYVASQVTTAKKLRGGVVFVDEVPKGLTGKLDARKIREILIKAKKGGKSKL
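Purified 10nM P. pyralis luciferase with 10uM D-luciferin and 10uM ATP in 50mM Tris acetate pH 7.5, 10mM Mg acetate, 0.01% Tween-20, 0.05% BSA. qHTS titration; luminescence read by CCD imager.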
HEK cytotox = cytotoxic compounds in HEK 293 cells. Potency, µM (series often up to 115 µM), hits mostly inhibitors. 6.6% of 94,000 active. HEK 293 viability, ATP luminescence (CellTiter-Glo), 48-72 h; note: nearly all actives have a fitted effect of over 60% in size
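ATP-coupled CellTiter-Glo luminescence served as viability read-out, recorded 10 min after reagent addition at room temperature. HEK 293 cells, 250 cells/well, had been incubated with pintool-transferred compound for 48 or 72 hr at 37 degree Celsius.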
Large screens that a line does not name were inactive. Unless noted, calls come from the whole dose curve; as a rule, active = well fitted curve in the direction sought with a large enough effect; inconclusive = small, poorly fitted or top-dose-only effect, or another doubt; inactive = no such curve, though single readings can be large; an effect the other way counts as inactive or inconclusive.

CC1(c2cccnc2)N(CC2CC2)C(=O)OC12CCN(C(=O)c1ccc(Oc3ccccc3)cc1)CC2 (configuration not stated)	NIH3T3 tox inconclusive, HEK cytotox inconclusive
CN(Cc1ccc(N2CCCCC2)cc1)C(=O)CCC[C@H]1NC[C@@H]2C[C@H]1CN(Cc1ccccc1)C2	NIH3T3 tox 17.8µM, HEK cytotox inconclusive
CN(C)c1cccc(C(=O)N2CCN(c3cc(-c4ccc(Cl)cc4)[nH]n3)CC2)c1	NIH3T3 tox inconclusive, FLuc inh 28µM, HEK cytotox inconclusive
COc1ccc(-c2cc(-c3ccc(F)cc3)cn3cncc23)cc1	NIH3T3 tox inconclusive, FLuc inh inconclusive, HEK cytotox 100µM
Cc1noc(C)c1S(=O)(=O)N1CC(c2nc(Cc3cccnc3)no2)C1	none (no result: hNpr1 antagonist, FLuc inh)
CSc1ccc(-c2cccc(C(=O)NCC(=O)NCc3cccnc3)c2)cc1	NIH3T3 tox inconclusive, HEK cytotox 22.4µM (no result: hNpr1 antagonist, FLuc inh)
COc1ccc(CC(=O)N[C@H]2C[C@@H](c3nc(-c4ccc(OC(F)(F)F)cc4)no3)N(C)C2)cc1	hNpr1 antagonist inconclusive, NIH3T3 tox inconclusive, HEK cytotox 35µM
O=C(NC1CN(c2ccnc3ccnn23)C1)C1CC1	none (no result: hNpr1 antagonist, FLuc inh)
COCc1ccc2c(c1)c(OC(C)(C)C(=O)NC1CCN(C)CC1)nn2CCC(C)C	NIH3T3 tox 89µM, HEK cytotox inconclusive
COC(=O)CNC(=O)C1CCN(Cc2ccccc2-c2cccnc2)CC1	none (no result: hNpr1 antagonist, FLuc inh)
CN1C[C@@H](NC(=O)Nc2ccc(F)cc2F)C[C@H]1c1nc(-c2ccccc2)no1	hNpr1 antagonist inconclusive, HEK cytotox 63µM
O=C1NCCOCCN(C(=O)Nc2ccc3c(c2)OCCO3)[C@@H]2CCCC[C@H]12	FLuc inh 16µM
Cc1ccc(C(=O)N2CCCC3(CN[S+](=O)([O-])c4cccnc4N3)C2)cc1 (configuration not stated)	none (no result: hNpr1 antagonist, FLuc inh)
O=C(c1cnc2c(c1)N(C(=O)CCc1ccccc1)CCC2)N1CCC(c2ccccc2)CC1	NIH3T3 tox inconclusive, HEK cytotox 79.4µM
O=C(NC1CCC1)c1ccc2c(c1)C1(CCN(CC3CC3)C1)CN2Cc1ccccc1 (configuration not stated)	NIH3T3 tox inconclusive, HEK cytotox 56.2µM
O=C1NC2(CCCN(Cc3cncs3)C2)COc2ccccc21 (configuration not stated)	NIH3T3 tox 22.4µM, HEK cytotox 28.2µM
COc1cccc(CNC(=O)c2nc3cccnc3n(C3CC3)c2=O)c1	none (no result: hNpr1 antagonist, FLuc inh)
Cc1ccc(-c2cccc(CN)c2)c(C)c1	NIH3T3 tox 28µM, HEK cytotox 45µM (no result: hNpr1 antagonist, FLuc inh)
Cc1nn(-c2ccccc2)c2c1C(C(C)C)N(C1CCN(C(=O)Cc3cccc(Cl)c3)C1)C2=O (configuration not stated)	NIH3T3 tox 35µM, HEK cytotox 45µM (no result: hNpr1 antagonist, FLuc inh)
O=C(Nc1cccc(F)c1)[C@@H]1C[C@@H](c2cccc(C(F)(F)F)c2)N(CC2CCOCC2)C1	NIH3T3 tox 20µM, HEK cytotox 22.4µM
COc1ccc(NC(=O)c2ccc3oc(-c4ccncc4)nc3c2)cc1	none (no result: hNpr1 antagonist, FLuc inh)
CC(C)NC(=O)N[C@H]1CCN2C(=O)c3cc(/C=C/c4ccccc4)ccc3NC(=O)[C@H]12	FLuc inh 3.98µM
Cc1csc(NC(=O)c2nc(C(O)c3ccccc3)oc2C)n1 (configuration not stated)	hNpr1 antagonist inconclusive, NIH3T3 tox 79µM, HEK cytotox inconclusive
COc1ccc(CC(=O)N[C@H]2C[C@@H](c3nc(-c4ccc5ccccc5c4)no3)N(C)C2)cc1	FLuc inh 39.8µM
Cn1ncc2c(C(=O)NCc3cccs3)cc(-c3ccc(Cl)cc3Cl)nc21	NIH3T3 tox inconclusive, HEK cytotox 40µM (no result: hNpr1 antagonist, FLuc inh)
COc1cncc(Nc2cnc3ccc(-c4ccccc4OC)nn23)c1	hNpr1 antagonist inconclusive, NIH3T3 tox inconclusive, HEK cytotox inconclusive
CN(Cc1cn(C)c2ccccc12)C1CCc2nn(CC3CC3)c(=O)n2CC1 (configuration not stated)	NIH3T3 tox 35µM, HEK cytotox 32µM
COc1ccc(-c2cc(N3CCC(NC(=O)c4cccc(C#N)c4)C3)n[nH]2)cc1 (configuration not stated)	NIH3T3 tox inconclusive, HEK cytotox 35.5µM
COCCN1C[C@H]2CN(C)c3ccccc3[C@@H]2N(C(=O)c2ccc(OC)cc2)CCC1=O	HEK cytotox inconclusive (no result: hNpr1 antagonist, FLuc inh)
COc1ccc(-c2cc(C(=O)N3CCN(Cc4ccccc4)CC3)c3cnn(C)c3n2)cc1	NIH3T3 tox inconclusive, HEK cytotox 35µM (no result: hNpr1 antagonist, FLuc inh)
Cc1cc2cc(-c3c(C)noc3C)nc(-c3ccc([S+](C)(=O)[O-])cc3)c2o1	NIH3T3 tox inconclusive
Cc1ccc(C(=O)NC2CCN(c3cc(-c4ccccc4)[nH]n3)C2)cc1C (configuration not stated)	NIH3T3 tox inconclusive, HEK cytotox inconclusive
Cc1ccc(C)c(-c2cc3c(=O)n(CCNC(=O)c4ccc(N(C)C)cc4)ccn3n2)c1	NIH3T3 tox inconclusive, HEK cytotox inconclusive
COc1ccc2cc(C3CN(c4ncnc(C)c4C)CCO3)ccc2c1 (configuration not stated)	hNpr1 antagonist 2.5µM, NIH3T3 tox inconclusive, FLuc inh inconclusive, HEK cytotox inconclusive
CNC(=O)c1cc(-c2cccnc2)cc2c1OCCN2Cc1cccnc1	NIH3T3 tox inconclusive
CC(C)c1ccc(Nc2n[nH]c(C(O)C3CC3)n2)cc1 (configuration not stated)	NIH3T3 tox inconclusive, FLuc inh 15.8µM, HEK cytotox inconclusive
Cc1ccc(C(=O)N[C@H]2CO[C@H]3[C@@H]2OC[C@@H]3Nc2nccc(-c3ccc4c(c3)OCO4)n2)cc1	NIH3T3 tox inconclusive, HEK cytotox inconclusive
CSc1ccc(-c2cccc(C(=O)NCC(=O)NCc3cccc(C(F)(F)F)c3)c2)cc1	NIH3T3 tox inconclusive, HEK cytotox 39.8µM (no result: hNpr1 antagonist, FLuc inh)
COc1ccccc1-c1cccc(C(=O)N2CCC[C@H]2C(=O)N2CCN(C(C)=O)CC2)c1	none (no result: hNpr1 antagonist, FLuc inh)
O=C1CCN(S(=O)(=O)c2ccccc2)CCCN(Cc2cn[nH]c2-c2cccs2)CCN1	none
CCn1nc(C)c(CNC(=O)[C@@H]2C[C@@H](O)CN2C2CCN(C(=O)c3cccc(OC)c3)CC2)c1C	none
Cc1cc(NC(=O)CN2C(=O)NC(c3ccccc3Cl)C3=C2COC3=O)ccc1Br (configuration not stated)	NIH3T3 tox 40µM, FLuc inh inconclusive, HEK cytotox 45µM
CCOc1ccc(NC(=O)Cn2cccc2-c2nc(-c3ccccc3)no2)cc1	NIH3T3 tox inconclusive, HEK cytotox 28µM
CC(C)CN1CCN(c2cc(Cl)ncn2)C(=O)C1	HEK cytotox inconclusive
COc1ccc(CN2CC3(CCN(S(=O)(=O)c4ccccc4Cl)CC3)C2=O)cc1	NIH3T3 tox inconclusive, HEK cytotox inconclusive
COc1ccc(CNC(=O)c2ccc3c(c2)N(C(=O)c2ccc(F)cc2)CC3)cc1	NIH3T3 tox inconclusive, HEK cytotox inconclusive
O=C(Cn1ccn2nc(-c3ccc(F)cc3)c(CO)c2c1=O)N1CCCc2ccccc21	NIH3T3 tox inconclusive, HEK cytotox inconclusive
